Drawing on PubChem BioAssay (EPA / NIEHS), this text covers AC50 and outcome for 19 molecules.

Test [1] in a line: CCTE_Simmons_MITO_basal_resp_rate: CCTE's HepG2 Seahorse XF Respirometric Screening Assay at Basal Respiratory State, Simmons Lab (AID 2284001). To be noted: actives raise or lower the signal. The method, boiled down:
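Readout is oxygen consumption rate after test compound injection, measured by Seahorse XF in HepG2 cells. Seven concentrations from 125 nM up to 100 uM final are tested, and activity in either direction is fitted against DMSO.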

Test [2] is described as follows: CCTE_Simmons_MITO_max_resp_rate: CCTE's HepG2 Seahorse XF Respirometric Screening Assay at Maximal Respiratory State [uncoupled], Simmons Lab (AID 2284002). The following applies: actives raise or lower the signal. The method, boiled down: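 HepG2 oxygen consumption measured on Seahorse XF after FCCP uncoupling, following test compound injection; 7 concentrations from 125 nM to 100 uM final. Readings every 6 min over 72 min, three biological replicates; bidirectional fit versus DMSO.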

A short description of test [3]: CCTE_Simmons_MITO_inhib_resp_rate: CCTE's HepG2 Seahorse XF Respirometric Screening Assay at Inhibited Respiratory State [full ETC block], Simmons Lab (AID 2284006). The following applies: actives raise or lower the signal. The method, boiled down: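 This endpoint is the respiration rate remaining after rotenone/antimycin A block, in HepG2 cells on a Seahorse XF96. Chemicals spanned 125 nM–100 uM final, in three biological replicates. OCR was read every 6 minutes for 72 minutes and compared with DMSO vehicle.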

A short description of test [4]: CCTE_Harrill_HTTr_Viability_MCF7: CCTE's 6-hour Cell Viability Assessment for the High-Throughput Transcriptomics (HTTr) Platform, in MCF-7 cells cultured in DMEM + 10% fetal bovine serum, Harrill Lab (AID 2284010). Summed up:
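Propidium iodide exclusion, imaged by high-content analysis, gauged viability after a six-hour exposure across eight concentrations. Cells were MCF-7 grown in DMEM with 10% fetal bovine serum; fits run in both directions against DMSO.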

Test [5] is described as follows: CCTE_Shafer_MEA_acute_spike_number: CCTE's Neural Acute Assay for Total Number of Spikes, Shafer Lab (AID 2284008).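 For AC50: curve fitted for decrease in spike count so AC50 reflects inhibitors.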 The method, boiled down: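 Rat primary cortical neurons on 48-well MEA plates, DIV 13 or 15, at 37 C. 40 min baseline then 40 min with compound (0.03-40 uM); spikes detected at 8x rms noise, expressed as percent change from baseline.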
The nature of test [6]: CCTE_Shafer_MEA_acute_firing_rate_mean: CCTE's Neural Acute Assay for Mean Firing Rate, Shafer Lab (AID 2284009).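 Note: analyzed for loss of signal so actives lower firing rate relative to DMSO.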 The method, boiled down: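 Spontaneous spiking of primary rat cortical networks, DIV 13/15, 37 C. Compound 0.03-40 uM, n ≥3 wells; 40 min baseline vs 40 min treated. Endpoint fitted in loss-of-signal direction against DMSO.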
A short description of test [7]: CCTE_Simmons_MITO_viability: CellTiter-Glo Viability Assessment for CCTE's HepG2 Seahorse XF Respirometric Screening Assay [post-hoc], Simmons Lab (AID 2284007; active = hit-call score of the fitted dose curve at least 0.9, where 1 is the maximum). Summed up: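 Luciferase-coupled ATP read-out after the Seahorse run: HepG2 cells treated 90 minutes with test chemical, 7-point series of 125 nM–100 uM final, in triplicate biological runs. Vehicle DMSO; dichlone as positive control over 8 concentrations.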
For orientation: Cellular ATP, detected with luciferase, serves as a proxy for viable cell number.

Records with an inconclusive call do not appear. The source made the active and inactive calls. Rule for the calls, unless noted: active = hit-call score of the fitted dose curve at least 0.9, where 1 is the maximum; inactive = score below 0.9.

For orientation: AC50 means the concentration at which the activity in the assay is half-maximal. Turning to `CCCCCCCCCCCO`, in test [1], the AC50 is 80.1 µM (active). In addition, the result in test [2], in test [3] and in test [4] was inactive.

Take `CC[C@@H]1C[C@H](N(Cc2cc(C(F)(F)F)cc(C(F)(F)F)c2)C(C)=O)c2cc(C(F)(F)F)ccc2N1C(=O)OC(C)C`: the molecule was classed as inactive in test [5], in test [6] and in test [4].

For the molecule `Cc1cccc2ccccc12`, the outcome in test [4] was inactive.

Turning to `O=CCCCC=O`, the result in test [4] was inactive.

Take `Oc1ccccc1`: the result in test [4] was inactive.

Consider `O=C(OCCCCCCOC(=O)c1ccccc1)c1ccccc1`, for which the result in test [4] was inactive.

For `CN1C(=O)CC[C@H]1c1cccnc1`, the outcome in test [5], in test [6] and in test [4] was inactive.

Turning to `CCN(Cc1cccc(S(=O)(=O)O)c1)c1ccc(C(=C2C=CC(=[N+](CC)Cc3cccc(S(=O)(=O)O)c3)C=C2)c2ccccc2S(=O)(=O)[O-])cc1`, the call in test [5], in test [6] and in test [4] was inactive.

Regarding `COc1cccc([C@H](O)C2CCN(CCc3ccc(F)cc3)CC2)c1OC`, the AC50 in test [5] and in test [6] was 2.87 µM (active) each time. Moreover, the outcome in test [4] was inactive.

In the case of `c1ccc(C[n+]2cccc3ccccc32)cc1`, in test [4], the outcome was inactive.

For the molecule `CCO[Si](CCCNC(N)=O)(OCC)OCC`, in test [4], the result was inactive.

Regarding `CCCCOC(=O)CC(CC(=O)OCCCC)(OC(C)=O)C(=O)OCCCC`, the result in test [4] was inactive.

Turning to `COc1ccc2cc(S(=O)(=O)N[C@H](CC(=O)N[C@H](Cc3ccc(CN4[C@H](C)CCC[C@@H]4C)cc3)C(=O)N(C)C(C)C)c3ccc4c(c3)OCO4)ccc2c1`, in test [4], the outcome was inactive.

Turning to `CCCOC(=O)c1cc(O)c(O)c(O)c1`, the outcome in test [4] was inactive.

Consider `Clc1ccccc1C(c1ccccc1)(c1ccccc1)n1ccnc1`, for which the concentration at half-maximal activity (AC50) in test [5] is 5.01 µM (active); in test [6] it was 5.03 µM (active). Moreover, the outcome in test [4] was inactive.

For the molecule `O=c1ccc2ccccc2o1`, the result in test [4] was inactive.

Turning to `CC(C)(O)c1ccc(CNC(=O)c2cccnc2Oc2ccc3nonc3c2)cc1`, the result in test [1], in test [2], in test [3], in test [7] and in test [4] was inactive.

Consider `CCCCCCCC[Si](OCC)(OCC)OCC`, for which the result in test [4] was inactive.

Turning to `Clc1cc(Cl)c2c(c1)N=C1CCCCCN1C2`, in test [4], the outcome was inactive.
